The results in this text go back to PubChem BioAssay (EPA / NIEHS).

Records with an inconclusive call do not appear. The source made the active and inactive calls. Rule for the calls, unless noted: active = hit-call score of the fitted dose curve at least 0.9, where 1 is the maximum; inconclusive = response in the unintended direction; inactive = score below 0.9.

Assay [1] has as its system Sodium/Iodide Symporter (NIS), SLC5A5 (gene 6528). As to the kind of experiment: CPHEA_Stoker_NIS_Inhibition_RAIU: CPHEA's Radioactive Iodide Uptake (RAIU) Assay for Sodium/Iodide Symporter (NIS) Inhibition, Stoker and Laws Labs (AID 2283841). The essentials: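 hNIS-HEK293T-EPA cells incubated 2 h at room temperature with compound (0.001–100 uM, 0.5% DMSO) and 329 pM final 125I in HBSS/10 mM HEPES, pH 7.4. Intracellular 125I counted; normalised to DMSO maximal uptake, triplicate, three biological replicates.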

Assay [2] in a line: CPHEA_Stoker_NIS_Cytotoxicity: Cytotoxicity Assessment for CPHEA's Radioactive Iodide Uptake (RAIU) Assay for Sodium/Iodide Symporter (NIS) Inhibition, Stoker and Laws Labs (AID 2283897).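 For AC50: active means loss of ATP signal versus DMSO meaning cytotoxicity.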 The essentials: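 hNIS-HEK293T-EPA cells, human NIS expressed in HEK293T, treated 2 h with chemicals (0.001–100 uM, 0.5% final DMSO). ATP content read by CellTiter-Glo luminescence; loss of signal analysed relative to DMSO.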

Assay [3] concerns the target PGR (gene 5241) (UniProt P06401). As to the kind of experiment: TOX21_PR_BLA_Followup_Antagonist_ratio: Tox21 HEK293 Progesterone Receptor (PR) Antagonism Beta-lactamase Follow-Up Assay, Ratio (AID 2283934). An outline of the steps: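 PR-UAS-bla HEK293T cells in medium with 2% charcoal-stripped FBS were treated with compounds plus 1 nM (final) promegestone (R5020) for 16 hr at 37C. LiveBLAzer B/G FRET substrate was then added for 2 h at room temperature; signal is cleaved/uncleaved substrate ratio versus DMSO.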

A short description of assay [4]: TOX21_PR_BLA_Followup_Agonist_viability: Viability Assessment in the Tox21 HEK293 Progesterone Receptor (PR) Agonism Beta-lactamase Follow-Up Assay (AID 2283935).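 Note: signal loss means lower viability so actives are cytotoxic.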 The essentials:
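PR-UAS-bla HEK293T cells in 2% charcoal-stripped FBS medium, compound added after 6 hr plating, 16 hr at 37C/5% CO2. After bla FRET read, CellTiter-Glo added; luminescence read after 30 min at room temperature; signal loss marks cytotoxicity.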

The nature of assay [5]: TOX21_PR_BLA_Followup_Antagonist_viability: Viability Assessment in the Tox21 HEK293 Progesterone Receptor (PR) Antagonism Beta-lactamase Follow-Up Assay (AID 2283936).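 Note: hits lower the luminescence signal meaning cytotoxicity.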 The essentials:
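PR-UAS-bla HEK293T cells (3,000/well, 2% charcoal-stripped FBS) given compound plus R5020 agonist, 16 h at 37C. CellTiter-Glo added after bla read, 30 min at room temperature; luminescence loss indicates cytotoxicity.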

Assay [6] is described as follows: TOX21_PR_LUC_Followup_Antagonist_viability: Viability Assessment in the Tox21 HEK293 Progesterone Receptor (PR) Antagonism Luciferase Follow-Up Assay (AID 2283940). The essentials: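 HEK293-PR-A-luc cells, precultured 5 days in assay medium with 10% charcoal-stripped FBS, were seeded at 3,000 cells/well, treated with compounds in DMSO for 16 h at 37C, and viability was read as cellular ATP by CellTiter-Glo luminescence.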

For assay [7], the target named is PGR (gene 5241) (UniProt P06401). In words: TOX21_PR_LUC_Followup_Antagonist: Tox21 HEK293 Progesterone Receptor (PR) Antagonism Luciferase Follow-Up Assay (AID 2283938).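 Note: curve fitted upward as signal gain over DMSO baseline despite antagonist label.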 An outline of the steps: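 HEK293-PR-A-luc cells, 3,000/well, preincubated 5 h at 37C before compound addition in DMSO; 16 h compound exposure at 37C. ONE-Glo luciferase luminescence read after 30 min at room temperature, fitted relative to DMSO baseline.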

Assay [8] addresses Thyroid hormone receptor alpha (Rattus norvegicus) + Thyroid hormone receptor beta (Rattus norvegicus) (UniProt P18113+P63059). As to the kind of experiment: TOX21_TR_LUC_GH3_Agonist_Followup: Tox21 GH3 Thyroid Hormone Receptor Agonism Luciferase Follow-Up Assay (AID 2283939). The essentials:
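Rat GH3 cells (1,500/well) in serum-free assay medium, treated with 15-point series, 92 uM to 5 nM final, for 24 h at 37C. Luciferase via ONE-Glo luminescence; gain of signal fitted against DMSO, T3 positive control.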

Assay [9] addresses PGR (gene 5241) (UniProt P06401). In words: TOX21_PR_BLA_Followup_Agonist_ratio: Tox21 HEK293 Progesterone Receptor (PR) Agonism Beta-lactamase Follow-Up Assay, Ratio (AID 2283933). The essentials: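 PR-UAS-bla HEK293T cells (GAL4-UAS beta-lactamase reporter) in medium with 2% charcoal-stripped FBS received compounds after 6 hr at 37C, then incubated 16 hr. LiveBLAzer FRET substrate added, 2 hr room temperature; cleaved/uncleaved (ch2/ch1) ratio fitted upward versus DMSO.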

Assay [10] shares this target. In words: TOX21_PR_LUC_Followup_Agonist: Tox21 HEK293 Progesterone Receptor (PR) Agonism Luciferase Follow-Up Assay (AID 2283937; active = hit-call score of the fitted dose curve at least 0.9, where 1 is the maximum; inactive = score below 0.9). An outline of the steps: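 HEK293-PR-A-luc cells, pre-cultured 5 days in medium with 10% charcoal-stripped FBS, were seeded at 3,000 cells/well, rested 5 h at 37C, then exposed to compounds 16 h at 37C; luciferase read by ONE-Glo luminescence after 30 min.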

PGR (gene 5241), sequence (P06401 whole entry, looked up, the tested form may be a part): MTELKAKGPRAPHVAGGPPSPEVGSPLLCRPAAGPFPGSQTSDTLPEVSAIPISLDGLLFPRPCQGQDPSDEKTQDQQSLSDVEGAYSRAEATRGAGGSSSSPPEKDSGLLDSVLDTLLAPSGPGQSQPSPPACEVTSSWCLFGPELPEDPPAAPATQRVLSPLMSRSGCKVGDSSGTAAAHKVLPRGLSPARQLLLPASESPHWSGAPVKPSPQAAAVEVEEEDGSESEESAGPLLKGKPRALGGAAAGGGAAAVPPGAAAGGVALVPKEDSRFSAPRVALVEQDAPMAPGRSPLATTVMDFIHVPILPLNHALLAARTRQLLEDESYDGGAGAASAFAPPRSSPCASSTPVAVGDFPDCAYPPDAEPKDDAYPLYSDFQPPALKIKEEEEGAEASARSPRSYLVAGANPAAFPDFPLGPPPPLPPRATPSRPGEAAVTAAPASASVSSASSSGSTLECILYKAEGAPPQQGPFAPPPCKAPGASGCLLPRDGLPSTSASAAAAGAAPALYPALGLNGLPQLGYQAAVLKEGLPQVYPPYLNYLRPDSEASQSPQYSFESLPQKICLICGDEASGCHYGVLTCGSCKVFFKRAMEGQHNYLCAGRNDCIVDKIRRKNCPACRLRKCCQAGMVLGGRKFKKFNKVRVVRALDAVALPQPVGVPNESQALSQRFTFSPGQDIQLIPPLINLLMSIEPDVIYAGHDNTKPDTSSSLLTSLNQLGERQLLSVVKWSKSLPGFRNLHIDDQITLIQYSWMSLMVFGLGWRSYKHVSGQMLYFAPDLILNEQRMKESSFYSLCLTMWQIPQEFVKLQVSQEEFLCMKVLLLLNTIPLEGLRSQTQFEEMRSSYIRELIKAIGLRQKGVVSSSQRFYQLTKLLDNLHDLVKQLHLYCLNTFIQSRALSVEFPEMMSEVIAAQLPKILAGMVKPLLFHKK
Thyroid hormone receptor alpha (Rattus norvegicus) + Thyroid hormone receptor beta (Rattus norvegicus), sequence (P63059 whole entry, looked up): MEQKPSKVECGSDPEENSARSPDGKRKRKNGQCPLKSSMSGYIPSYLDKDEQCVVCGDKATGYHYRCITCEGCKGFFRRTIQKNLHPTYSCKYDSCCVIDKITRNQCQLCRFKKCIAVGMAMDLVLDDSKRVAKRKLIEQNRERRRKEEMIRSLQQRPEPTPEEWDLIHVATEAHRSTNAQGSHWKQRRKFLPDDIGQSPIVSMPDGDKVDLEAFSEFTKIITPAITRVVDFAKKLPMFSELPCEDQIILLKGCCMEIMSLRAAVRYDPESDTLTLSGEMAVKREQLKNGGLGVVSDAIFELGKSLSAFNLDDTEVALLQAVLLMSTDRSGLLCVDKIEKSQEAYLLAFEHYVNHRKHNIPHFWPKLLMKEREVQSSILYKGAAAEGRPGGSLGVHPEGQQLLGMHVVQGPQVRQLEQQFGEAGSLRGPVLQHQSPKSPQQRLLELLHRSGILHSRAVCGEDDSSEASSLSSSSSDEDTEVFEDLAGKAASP
Thyroid hormone receptor alpha (Rattus norvegicus) + Thyroid hormone receptor beta (Rattus norvegicus), sequence (P18113 whole entry, looked up): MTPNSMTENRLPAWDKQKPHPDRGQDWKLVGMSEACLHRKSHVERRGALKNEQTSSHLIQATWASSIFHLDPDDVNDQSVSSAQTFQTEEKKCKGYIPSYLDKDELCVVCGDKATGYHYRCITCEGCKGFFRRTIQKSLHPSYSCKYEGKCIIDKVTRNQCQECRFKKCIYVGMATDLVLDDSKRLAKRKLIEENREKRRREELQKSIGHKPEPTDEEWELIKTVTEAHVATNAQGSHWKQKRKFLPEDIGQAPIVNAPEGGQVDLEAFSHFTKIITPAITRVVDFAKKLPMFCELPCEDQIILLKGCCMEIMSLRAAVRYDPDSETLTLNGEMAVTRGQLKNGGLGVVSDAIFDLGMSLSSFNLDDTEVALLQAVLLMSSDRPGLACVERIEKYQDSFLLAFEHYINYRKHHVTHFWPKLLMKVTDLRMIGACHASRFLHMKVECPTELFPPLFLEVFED

Take `CC/C=C\C/C=C\C/C=C\CCCCCCCC(=O)O`: the outcome in assay [1] and in assay [2] was inactive.
Consider `O=c1cc(-c2ccccc2)oc2ccccc12`, for which the outcome in assay [1] and in assay [2] was inactive.
Regarding `CCCCCCCCCCOS(=O)(=O)O`, the concentration at half-maximal activity (AC50) in assay [1] was 8.08 µM (active). The outcome in [2] was inactive.
Consider `C[C@]12C=CC(=O)C=C1CC[C@@H]1[C@@H]2[C@@H](O)C[C@@]2(C)[C@H]1CC[C@]2(O)C(=O)CO`, for which the outcome in assay [3], in assay [4], in assay [5] and in [6] was inactive.
As to `C1CN(SSN2CCOCC2)CCO1`, the result in assay [2] was inactive.
`CN(C)c1ccc(C(=N)c2ccc(N(C)C)cc2)cc1`: in [1], the AC50 is 19.8 µM (active). The result in [2] was inactive.
In the case of `CCOC(=O)c1ccccc1C(=C1C=C(Br)C(=O)C(Br)=C1)c1cc(Br)c(O)c(Br)c1`, the half-maximal activity concentration (AC50) is 24.5 µM (active) in [3] and 28.9 µM (active) in assay [7]. Further, the outcome in [4], in [5] and in assay [6] was inactive.
For the compound `COc1ccc(C(Cl)=C(c2ccc(OC)cc2)c2ccc(OC)cc2)cc1`, the AC50 was 8.27 µM (active) in assay [3] and 8.88 µM (active) in assay [7]. The result in assay [4], in [5] and in [6] was inactive.
Turning to `CCN(CCC#N)c1ccc(N=Nc2c(Cl)cc([N+](=O)[O-])cc2Cl)cc1`, the outcome in assay [1] and in assay [2] was inactive.
For the compound `NC(CO)(CO)CO`, the result in assay [1] and in [2] was inactive. Also, the AC50 in assay [8] is 10.6 µM (active).
Regarding `Oc1ccc(Cl)cc1Cc1cc(Cl)ccc1O`, the AC50 in assay [1] was 9.92 µM (active); in assay [2] it was 50 µM (active).
As for `CC(=O)[C@H]1[C@H](C#N)C[C@H]2[C@@H]3CC=C4C[C@@H](O)CC[C@]4(C)[C@H]3CC[C@@]21C`, in [3], the AC50 was 19.2 µM (active). Further, the compound was called inactive in assay [4], in assay [5] and in assay [7].
For `CCOC(=O)Cc1cccc2ccccc12`, the outcome in assay [1] and in [2] was inactive.
As to `CCC(=O)Oc1ccc(/C(CC)=C(\CC)c2ccc(OC(=O)CC)cc2)cc1`, the AC50 is 9.26 µM (active) in assay [3] and 16.5 µM (active) in assay [7]. For the same compound, the outcome in [4], in [5] and in assay [6] was inactive.
As for `CC(C)(c1cc(Br)c(OCCO)c(Br)c1)c1cc(Br)c(OCCO)c(Br)c1`, the outcome in [9], in assay [10] and in assay [6] was inactive. Also, the AC50 was 13.4 µM (active) in [3], 32.2 µM (active) in assay [4], 54 µM (active) in [5] and 12.8 µM (active) in assay [7].
